Measured values as given in PubChem BioAssay AID1053127 (Broad Institute, 2014).
Potency and affinity values are given separately. Activity calls are given as the source filed them.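 The calls were made as follows: active = compounds whose fitted curve of lowered CTGF expression reaches half effect within a set concentration limit; inconclusive = flat moderate drop in CTGF, or unreliable curve fit; inactive = the rest.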

assay: CTGF mRNA reduction under YAP1 overexpression, dose response, mechanism study for YAP1 pathway inhibitor project, DLD1 cells, RT-qPCR, cherry-pick (AID 1053127); settings: DLD1 YAP1-overexpressing, 24 h; series mostly up to 26 µM

Row | SMILES | outcome
1 | COc1ccccc1NC(=O)N1CCCCN2[C@@H](CO)[C@H](c3ccc(-c4cccc(C#N)c4)cc3)[C@@H]2C1 | inactive
2 | COc1ccc2c3c(n(C)c2c1)[C@@H](CO)N(Cc1ccncc1)CC31CN(C(=O)Nc2cccc(F)c2)C1 | inactive
3 | O=C(CC1CC1)N1CC(=O)N2[C@H](CO)[C@@H](c3ccc(C#Cc4cccc(F)c4)cc3)[C@H]2C1 | inactive
4 | CC(C)(C)[S@](=O)N1Cc2cc(C(=O)NCc3ccccn3)nc(-c3cccc(-c4ccccc4F)c3)c2[C@@H]1CCO | inactive
5 | CCCC#Cc1ccc([C@@H]2[C@@H](C#N)N(C(=O)CN3CCOCC3)[C@H]2CO)cc1 | inactive
6 | C[C@@H]1CN([C@H](C)CO)C(=O)c2ccccc2-c2ccccc2CO[C@@H]1CN(C)Cc1ccc2c(c1)OCCN2C | inactive
7 | C[C@@H]1CN([C@H](C)CO)C(=O)c2ccccc2-c2ccccc2CO[C@@H]1CN(C)Cc1ccccc1C(F)(F)F | inactive
8 | C[C@@H]1CN([C@H](C)CO)C(=O)CCCn2nncc2CO[C@@H]1CN(C)C(=O)c1cc(-c2ccccc2)on1 | inactive
9 | CNC[C@H]1Oc2c(NC(=O)Nc3cccc4ccccc34)cccc2C(=O)N([C@H](C)CO)C[C@@H]1C | inactive
10 | C[C@@H]1CN([C@H](C)CO)C(=O)CCCn2nncc2CO[C@@H]1CN(C)Cc1cccc(C(F)(F)F)c1 | inactive
11 | CN1C(=O)c2cc(NC(=O)Cc3cccs3)ccc2OC[C@@H]2O[C@@H](CC(=O)NCCc3ccncc3)CC[C@H]21 | inactive
12 | Cc1ccc(S(=O)(=O)N[C@H]2C=C[C@H](CC(=O)NCc3ccc(Cl)c(Cl)c3)O[C@H]2CO)cc1 | inactive
13 | C[C@@H]1CN([C@@H](C)CO)C(=O)c2cc(C#Cc3ccccc3)cnc2O[C@@H]1CN(C)C(=O)c1ccccc1 | inactive
14 | CCc1nc(N2[C@H](CO)[C@@H](c3ccccc3-c3ccc(F)cc3)[C@@H]2C#N)sc1C | inactive
15 | C[C@@H]1CN([C@H](C)CO)C(=O)c2ccccc2-c2ccccc2CO[C@@H]1CN(C)Cc1cccc2c1OCCCO2 | inactive
16 | O=C(CC1CC1)N1CC(=O)N2[C@@H](CO)[C@H](c3ccc(/C=C/c4ccccc4)cc3)[C@@H]2C1 | inactive
17 | C[C@@H]1CN([C@H](C)CO)C(=O)c2c(c3ccccc3n2C)-c2ccccc2CO[C@@H]1CN(C)Cc1cccc(C(F)(F)F)c1 | inactive
18 | COc1ccccc1S(=O)(=O)N1CC[C@@H]2[C@H]1c1cc(-c3cccc(C#N)c3)ccc1N(C)[C@H]2CO | inactive
19 | C[C@H](CO)N1C[C@H](C)[C@H](CN(C)Cc2ccc(Oc3ccccc3)cc2)OCc2ccccc2-c2ccccc2C1=O | inactive
20 | Cc1ccc(S(=O)(=O)Nc2ccc3c(c2)C(=O)N([C@H](C)CO)C[C@@H](C)[C@H](CN(C)S(=O)(=O)c2cccs2)OCCCC[C@@H](C)O3)cc1 | inactive

Row | SMILES | outcome
21 | COc1ccc(CN(C)C[C@H]2Oc3ccc(NC(=O)Nc4ccc5c(c4)OCO5)cc3CC(=O)N([C@@H](C)CO)C[C@H]2C)cc1 | inactive
22 | C[C@H](CO)N1C[C@H](C)[C@@H](CN(C)S(=O)(=O)c2ccc([N+](=O)[O-])cc2)OCc2ccccc2-c2c(n(C)c3ccccc23)C1=O | inactive
23 | C[C@@H]1CN([C@@H](C)CO)C(=O)c2ccccc2-c2ccccc2CO[C@H]1CN(C)C(=O)Nc1ccc(-c2ccccc2)cc1 | inactive
24 | COc1ccccc1C#Cc1ccc([C@H]2[C@H](CO)N3CCCCN(C(=O)C4CCC4)C[C@@H]23)cc1 | inactive
25 | CN(C)C(=O)c1ccc(-c2cccc(-c3nc(C(=O)NCc4ccccc4)cc4c3[C@@H](CCO)N([S@](=O)C(C)(C)C)C4)c2)cc1 | inactive
26 | O=C(Nc1ccc2c(c1)[C@H]1C[C@@H](CC(=O)N3CCc4ccccc4C3)O[C@@H](CO)[C@H]1O2)c1ccc2c(c1)OCO2 | inactive
27 | C/C=C/c1cccc(-c2nc(C(=O)Nc3nccs3)cc3c2[C@@H](CCO)N(C(=O)NC(C)C)C3)c1 | inactive
28 | COc1ccc2c3c(n(C)c2c1)[C@H](CO)N(S(C)(=O)=O)CC31CCN(C(=O)Nc2cccc(F)c2)CC1 | inactive
29 | COc1ccc(NC(=O)N2CCCCN3[C@@H](CO)[C@H](c4ccc(-c5ccccc5F)cc4)[C@@H]3C2)cc1 | inactive
30 | CCC(=O)N1Cc2cc(C(=O)NCc3cccc(F)c3)nc(-c3cccc(C4=CCCC4)c3)c2[C@H]1CCO | inactive
31 | COc1ccc(S(=O)(=O)Nc2ccc3c(c2)C(=O)N([C@@H](C)CO)C[C@H](C)[C@@H](CN(C)S(=O)(=O)c2ccc(Cl)cc2)OCCCC[C@@H](C)O3)cc1 | inactive
32 | COCC(=O)N1CC(=O)N2[C@H](CO)[C@@H](c3ccc(C#CC4CC4)cc3)[C@H]2C1 | inactive
33 | NCC[C@H]1CC[C@@H](NC(=O)NC2CCCCC2)[C@H](CO)O1 | inactive
34 | COc1cccc(-c2ccc([C@@H]3[C@@H](C#N)N(C(=O)Cc4ccncc4)[C@@H]3CO)cc2)c1 | inactive
35 | C[C@H]1CN([C@@H](C)CO)S(=O)(=O)c2ccc(-c3cncnc3)cc2O[C@@H]1CN(C)C(=O)NC1CCCC1 | inactive
36 | C[C@@H]1CN([C@@H](C)CO)C(=O)Cc2cc(NC(=O)C3CCCCC3)ccc2O[C@@H]1CN(C)Cc1ccc(Cl)c(Cl)c1 | inactive
37 | N#C[C@@H]1[C@H](c2ccc(-c3cccc(F)c3)cc2)[C@H](CO)N1C(=O)NC1CCCC1 | inactive
38 | CN1CCN(C(=O)C[C@@H]2CC[C@H]3[C@@H](COc4ccc(NC(=O)C5CCOCC5)cc4C(=O)N3C)O2)CC1 | inactive
39 | C[C@@H]1CN([C@@H](C)CO)C(=O)c2cc(NC(=O)Nc3ccccc3)ccc2O[C@@H](C)CCCCO[C@@H]1CN(C)C(=O)Nc1ccccc1 | inactive
40 | C[C@H]1CN([C@@H](C)CO)C(=O)c2cc(C#Cc3ccccc3)cnc2O[C@H]1CN(C)C(=O)c1ccccc1 | inactive
